Each structure is given as a SMILES string. Activity calls are given as the source filed them. How the source made its calls: active means hit-call score of the fitted dose curve at least 0.9, where 1 is the maximum; inactive means score below 0.9.

For assay [1], the target named is Bile acid receptor (Homo sapiens) (UniProt Q96RI1). Kind of assay: ATG_IR1_CIS: Attagene CIS-FACTORIAL HepG2 Assay for human Nuclear Receptor Subfamily 1 Group H Member 4 (NR1H4), IR1 submotif (AID 2282946). The conditions noted are these: IR1 reporter transcription, actives raise or lower the signal. In outline: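 HepG2 cells transiently transfected with multiplexed cis-element reporter units read endogenous transcription factor activity. After 24 h compound exposure, reporter mRNA was quantified by RT-PCR, fluorescent labelling, HpaI digestion and capillary electrophoresis; bidirectional fitting versus DMSO baseline.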

Assay [2] in a line: ATG_ISRE_CIS: Attagene CIS-FACTORIAL HepG2 Assay for human Interferon Regulatory Factor 1 (IRF1) binding to an Interferon-Stimulated Response Element (ISRE) (AID 2282948). The conditions noted are these: HepG2 ISRE cis-reporter (Attagene), mRNA transcription readout; actives raise or lower the signal. In outline:
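Read-out: fluorescent RT-PCR products resolved by capillary electrophoresis, reporting endogenous transcription factor activity via ISRE-driven reporter mRNA in transfected HepG2 cells dosed for 24 h; gain or loss fitted relative to DMSO.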

Assay [3] can be described thus: ATG_M_32_CIS: Attagene CIS-FACTORIAL HepG2 Assay for M32 Transcription Factor (Internal Marker) (AID 2282949).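 Further: background control marker of the multiplexed CIS panel rather than a real target.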 The following applies: HepG2 Attagene cis-factorial M32 reporter, mRNA; actives raise or lower the signal. Summed up: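 HepG2 transfectants (cis-regulated reporter transcription units) dosed 24 h. Reporter mRNA by RT-PCR plus CE, analysed as gain or loss relative to DMSO.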

Assay [4] concerns the target Hypoxia-inducible factor 1-alpha (Homo sapiens) (UniProt Q16665). Put plainly: ATG_HIF1a_CIS: Attagene CIS-FACTORIAL HepG2 Assay for human Hypoxia Inducible Factor 1 (HIF1A) (AID 2282951). The following applies: HepG2 Attagene cis-factorial HIF1a reporter transcription; actives raise or lower the signal. Summed up:
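HepG2, transient cis-reporter library, 24 h dosing. RNA → RT (oligo dT) → PCR → 6-FAM primer extension → HpaI → CE. Bidirectional curve fit vs DMSO.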

Assay [5] concerns the target Hepatocyte nuclear factor 6 (Homo sapiens) (UniProt Q9UBC0). Put plainly: ATG_HNF6_CIS: Attagene CIS-FACTORIAL HepG2 Assay for human Hepatocyte Nuclear Factor 6 (HNF6) (AID 2282952). The conditions noted are these: HepG2 Attagene cis-factorial HNF6 reporter transcription; actives raise or lower the signal. In outline:
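Endogenous transcription factor activity in human HepG2 liver cells was captured through cis-regulated reporter constructs. After 24 h treatment, reporter mRNA was measured by RT-PCR with capillary electrophoresis, and activity was fitted in both directions relative to DMSO.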

For assay [6], the target named is Heat shock factor protein 1 (Homo sapiens) (UniProt Q00613). Kind of assay: ATG_HSE_CIS: Attagene CIS-FACTORIAL HepG2 Assay for human Heat Shock Transcription Factor 1 (HSE) (AID 2282953). The following applies: HepG2 HSE cis-reporter, Attagene RNA transcription; actives raise or lower the signal. Summed up: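 After a 24 h incubation with test chemical, transfected HepG2 cells were harvested for RNA; reporter transcripts were measured by RT-PCR and capillary electrophoresis. Values reflect gain or loss of signal relative to DMSO.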

A short description of assay [7]: ATG_MRE_CIS: Attagene CIS-FACTORIAL HepG2 Assay for human Metal Responsive Element (MRE) (AID 2282954). The conditions noted are these: HepG2 MRE cis-reporter transcription, Attagene multiplex; actives raise or lower the signal. Summed up: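 Endogenous MRE-dependent transcription read as reporter mRNA in transiently transfected human HepG2 cells at 24 h. RNA reverse-transcribed, PCR-amplified, labelled and resolved by capillary electrophoresis; gain or loss relative to DMSO.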

Assay [8] in a line: ATG_PBREM_CIS: Attagene CIS-FACTORIAL HepG2 Assay for human Phenobarbital-responsive Enhancer Module (PBREM) (AID 2282955). The following applies: HepG2 PBREM cis-reporter, Attagene multiplexed transcription; actives raise or lower the signal. In outline: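 HepG2, transient MRTU transfection, 24 h dosing; RNA → oligo(dT) RT → PCR → 6-FAM extension → HpaI → CE. Bidirectional fit vs DMSO.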

Assay [9] addresses Paired box protein Pax-6 (Homo sapiens) (UniProt P26367). Put plainly: ATG_Pax6_CIS: Attagene CIS-FACTORIAL HepG2 Assay for human Paired Box 6 (PAX6) (AID 2282956). The following applies: HepG2 CIS-FACTORIAL PAX6 reporter transcription, RNA readout; actives raise or lower the signal. Summed up: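 Readout: reporter transcript fluorescence after RT-PCR and capillary electrophoresis. Cells: HepG2, transiently transfected with cis-regulated MRTUs. Exposure 24 h. Gain or loss of signal fitted bidirectionally relative to DMSO.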

The nature of assay [10]: ATG_PXRE_CIS: Attagene CIS-FACTORIAL HepG2 Assay for human Pregnane X Receptor Element (PXRE) (AID 2282957). The following applies: HepG2 Attagene CIS-FACTORIAL PXRE reporter, mRNA; actives raise or lower the signal. Summed up: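 Endogenous transcription factor activity in HepG2 was gauged through induction of reporter mRNA driven by a cis-regulating promoter element, sampled 24 h post-treatment. Activity was fitted in both directions against DMSO negative control.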

Assay [11] in a line: ATG_PPRE_CIS: Attagene CIS-FACTORIAL HepG2 Assay for human Peroxisome Proliferator-activated Response Element (PPRE) (AID 2282958). The conditions noted are these: HepG2 PPRE cis-element reporter, Attagene transcription factor profiling; actives raise or lower the signal. In outline:
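Transcript-level reporter induction in transfected HepG2 cells after 24 h chemical exposure, quantified by fluorescence from RT-PCR products separated by capillary electrophoresis.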

Assay [12] in a line: ATG_RORE_CIS: Attagene CIS-FACTORIAL HepG2 Assay for human RAR-related Orphan Receptor Element (RORE) (AID 2282959). The following applies: HepG2 Attagene cis-factorial RORE reporter, mRNA; actives raise or lower the signal. Summed up:
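Multiplexed reporter assay measuring mRNA induction from a cis promoter element in transiently transfected HepG2 cells after 24 h treatment. Detection via RT-PCR and capillary electrophoresis fluorescence; DMSO serves as baseline.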

A short description of assay [13]: ATG_Sox_CIS: Attagene CIS-FACTORIAL HepG2 Assay for human SRY-box transcription factor (SOX) (AID 2282960). The conditions noted are these: HepG2 Attagene cis-factorial SOX reporter, mRNA; actives raise or lower the signal. In outline: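 Cells were transfected with reporter constructs under cis-regulatory promoters, then exposed to chemicals for 24 h. Reporter transcripts were quantified by fluorescence after RT-PCR and capillary electrophoresis; activity was fitted in both directions against DMSO.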

The target in assay [14] is Transcription factor Sp1 (Homo sapiens) (UniProt P08047). Kind of assay: ATG_Sp1_CIS: Attagene CIS-FACTORIAL HepG2 Assay for human Specificity Protein 1 (Sp1) (AID 2282961). The conditions noted are these: HepG2 Sp1 cis-reporter transcription, actives raise or lower the signal. In outline:
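Measures mRNA induction of an Sp1-linked reporter in HepG2 cells 24 h post-dosing. Multiplexed reporters read by RT-PCR and capillary electrophoresis; DMSO serves as negative control and baseline.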

The nature of assay [15]: ATG_SREBP_CIS: Attagene CIS-FACTORIAL HepG2 Assay for human Sterol Regulatory Element Binding (SREBP) (AID 2282962). The conditions noted are these: HepG2 Attagene cis-factorial SREBP reporter, mRNA; actives raise or lower the signal. In outline:
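Readout: fluorescent reporter-transcript peaks resolved by capillary electrophoresis after RT-PCR. Cells were human HepG2 carrying transfected cis-promoter reporter constructs, dosed for 24 h. Gain or loss of signal was fitted against DMSO controls.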

The target in assay [16] is Signal transducer and activator of transcription 3 (Homo sapiens) (UniProt P40763). Put plainly: ATG_STAT3_CIS: Attagene CIS-FACTORIAL HepG2 Assay for human Signal Transducer and Activator of Transcription 3 (STAT3) (AID 2282963). The following applies: HepG2, Attagene cis-factorial STAT3 reporter transcription; actives raise or lower the signal. Summed up: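 Readout is reporter transcript quantified by RT-PCR and capillary electrophoresis, with 6-FAM primer extension and HpaI digestion. Total RNA is taken 24 h after dosing transiently transfected HepG2 carrying cis-regulated reporter units. Bidirectional fit against DMSO.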

The nature of assay [17]: ATG_TA_CIS: Attagene CIS-FACTORIAL HepG2 Assay for human TA Basal Promoter (AID 2282964). The conditions noted are these: HepG2 Attagene CIS-factorial TA basal promoter reporter; actives raise or lower the signal. In outline:
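Multiplexed mRNA reporter assay, HepG2, 24 h. Reporter cDNA amplified, 6-FAM primer-extended, HpaI-cut, CE-sized; DMSO = negative control and baseline.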

Assay [18] can be described thus: ATG_TCF_b_cat_CIS: Attagene CIS-FACTORIAL HepG2 Assay for human T-Cell-Factor with beta-catenin (TCF/b-cat) (AID 2282965). The following applies: HepG2 TCF/beta-catenin cis-reporter transcription, actives raise or lower the signal. In outline:
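Endogenous transcription factor activity is captured through cis-promoter reporter constructs transiently introduced into human HepG2 liver cells. Induced reporter mRNA is measured after 24 h and fitted bidirectionally relative to DMSO.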

A short description of assay [19]: ATG_M_06_CIS: Attagene CIS-FACTORIAL HepG2 Assay for M06 Transcription Factor (Internal Marker) (AID 2282950). The following applies: HepG2 Attagene CIS-FACTORIAL M06 internal marker reporter; actives raise or lower the signal. Summed up:
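Fluorescence-labelled RT-PCR products from cis-promoter reporter units, cut with HpaI and resolved by capillary electrophoresis, give the signal. Cells are human HepG2, dosed for 24 h. Serves as background control, fitted relative to DMSO.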

Chain of Bile acid receptor (Homo sapiens) (Q96RI1 whole entry, looked up): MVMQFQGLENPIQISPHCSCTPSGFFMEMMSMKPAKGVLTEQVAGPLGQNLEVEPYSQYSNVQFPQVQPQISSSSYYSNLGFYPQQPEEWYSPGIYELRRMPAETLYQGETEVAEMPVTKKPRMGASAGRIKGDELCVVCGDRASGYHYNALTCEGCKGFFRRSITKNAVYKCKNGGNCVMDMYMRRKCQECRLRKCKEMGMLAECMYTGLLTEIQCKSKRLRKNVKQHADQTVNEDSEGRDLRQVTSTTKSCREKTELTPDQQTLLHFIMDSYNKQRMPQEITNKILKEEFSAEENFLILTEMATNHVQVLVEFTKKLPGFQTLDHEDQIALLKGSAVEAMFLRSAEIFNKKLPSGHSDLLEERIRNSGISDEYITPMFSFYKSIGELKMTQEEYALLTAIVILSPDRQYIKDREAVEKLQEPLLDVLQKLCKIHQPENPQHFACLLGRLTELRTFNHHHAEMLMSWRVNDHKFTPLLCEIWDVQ
Chain of Signal transducer and activator of transcription 3 (Homo sapiens) (P40763 whole entry, looked up): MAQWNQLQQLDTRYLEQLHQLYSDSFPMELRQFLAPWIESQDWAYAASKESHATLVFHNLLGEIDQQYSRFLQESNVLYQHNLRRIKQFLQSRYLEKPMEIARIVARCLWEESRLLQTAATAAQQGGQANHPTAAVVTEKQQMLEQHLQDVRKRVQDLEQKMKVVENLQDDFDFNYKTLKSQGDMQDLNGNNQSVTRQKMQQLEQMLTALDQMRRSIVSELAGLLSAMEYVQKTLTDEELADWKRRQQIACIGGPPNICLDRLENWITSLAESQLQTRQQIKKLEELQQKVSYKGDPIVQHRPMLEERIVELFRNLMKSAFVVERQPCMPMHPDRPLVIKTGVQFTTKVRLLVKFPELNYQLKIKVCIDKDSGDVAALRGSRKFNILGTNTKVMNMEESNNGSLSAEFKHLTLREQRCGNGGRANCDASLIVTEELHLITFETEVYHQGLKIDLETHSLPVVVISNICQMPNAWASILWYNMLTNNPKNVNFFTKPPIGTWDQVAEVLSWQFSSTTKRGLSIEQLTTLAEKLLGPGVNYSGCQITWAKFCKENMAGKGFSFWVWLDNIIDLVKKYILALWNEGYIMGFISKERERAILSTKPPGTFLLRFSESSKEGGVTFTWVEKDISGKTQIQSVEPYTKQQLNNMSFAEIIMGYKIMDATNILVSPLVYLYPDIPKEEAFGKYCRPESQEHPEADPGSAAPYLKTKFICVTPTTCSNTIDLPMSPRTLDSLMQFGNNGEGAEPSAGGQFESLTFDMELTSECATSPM
Chain of Paired box protein Pax-6 (Homo sapiens) (P26367 whole entry, looked up): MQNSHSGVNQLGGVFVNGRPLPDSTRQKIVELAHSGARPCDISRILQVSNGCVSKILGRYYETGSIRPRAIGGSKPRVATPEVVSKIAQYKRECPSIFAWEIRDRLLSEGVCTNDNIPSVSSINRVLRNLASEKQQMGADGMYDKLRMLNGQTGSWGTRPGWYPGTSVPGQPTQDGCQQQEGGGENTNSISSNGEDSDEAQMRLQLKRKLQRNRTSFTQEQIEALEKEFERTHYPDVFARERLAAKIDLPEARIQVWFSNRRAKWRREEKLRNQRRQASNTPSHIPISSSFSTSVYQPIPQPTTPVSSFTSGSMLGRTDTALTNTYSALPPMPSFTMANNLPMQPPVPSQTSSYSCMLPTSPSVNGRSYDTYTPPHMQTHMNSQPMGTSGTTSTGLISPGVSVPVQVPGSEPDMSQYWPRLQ
Chain of Heat shock factor protein 1 (Homo sapiens) (Q00613 whole entry, looked up): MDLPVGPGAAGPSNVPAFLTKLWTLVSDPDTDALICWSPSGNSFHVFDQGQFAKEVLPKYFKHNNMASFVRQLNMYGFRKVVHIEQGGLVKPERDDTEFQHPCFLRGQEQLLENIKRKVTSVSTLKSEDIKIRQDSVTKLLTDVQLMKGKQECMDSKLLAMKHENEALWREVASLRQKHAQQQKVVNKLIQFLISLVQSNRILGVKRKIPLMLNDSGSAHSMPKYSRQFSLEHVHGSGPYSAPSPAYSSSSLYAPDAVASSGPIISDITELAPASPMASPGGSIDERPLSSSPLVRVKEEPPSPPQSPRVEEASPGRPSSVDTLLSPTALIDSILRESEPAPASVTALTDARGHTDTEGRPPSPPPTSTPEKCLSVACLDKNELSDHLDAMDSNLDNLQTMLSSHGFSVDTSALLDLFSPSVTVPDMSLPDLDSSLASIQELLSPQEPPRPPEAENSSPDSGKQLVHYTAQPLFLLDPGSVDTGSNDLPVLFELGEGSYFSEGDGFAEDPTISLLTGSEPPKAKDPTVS
Chain of Transcription factor Sp1 (Homo sapiens) (P08047 whole entry, looked up): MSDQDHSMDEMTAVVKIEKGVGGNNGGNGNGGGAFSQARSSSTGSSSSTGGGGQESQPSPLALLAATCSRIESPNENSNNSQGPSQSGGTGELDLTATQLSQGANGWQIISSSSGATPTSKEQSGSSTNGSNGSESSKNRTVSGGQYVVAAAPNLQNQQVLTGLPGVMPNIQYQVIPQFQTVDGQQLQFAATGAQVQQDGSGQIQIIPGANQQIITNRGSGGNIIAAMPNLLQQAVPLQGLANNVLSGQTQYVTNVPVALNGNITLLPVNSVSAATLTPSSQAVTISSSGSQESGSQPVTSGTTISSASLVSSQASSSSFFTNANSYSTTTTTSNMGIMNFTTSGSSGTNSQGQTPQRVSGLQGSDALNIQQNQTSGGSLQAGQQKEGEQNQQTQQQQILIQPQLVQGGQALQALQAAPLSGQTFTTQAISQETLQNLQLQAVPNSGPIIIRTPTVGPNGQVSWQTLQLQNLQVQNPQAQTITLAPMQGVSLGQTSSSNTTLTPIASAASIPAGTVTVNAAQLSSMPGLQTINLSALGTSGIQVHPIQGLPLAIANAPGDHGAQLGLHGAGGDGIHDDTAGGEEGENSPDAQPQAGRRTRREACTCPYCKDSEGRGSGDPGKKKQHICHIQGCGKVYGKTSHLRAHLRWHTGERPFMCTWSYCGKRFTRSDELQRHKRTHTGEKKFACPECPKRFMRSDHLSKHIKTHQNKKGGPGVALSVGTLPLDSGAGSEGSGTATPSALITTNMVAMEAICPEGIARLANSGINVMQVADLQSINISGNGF
Chain of Hepatocyte nuclear factor 6 (Homo sapiens) (Q9UBC0 whole entry, looked up): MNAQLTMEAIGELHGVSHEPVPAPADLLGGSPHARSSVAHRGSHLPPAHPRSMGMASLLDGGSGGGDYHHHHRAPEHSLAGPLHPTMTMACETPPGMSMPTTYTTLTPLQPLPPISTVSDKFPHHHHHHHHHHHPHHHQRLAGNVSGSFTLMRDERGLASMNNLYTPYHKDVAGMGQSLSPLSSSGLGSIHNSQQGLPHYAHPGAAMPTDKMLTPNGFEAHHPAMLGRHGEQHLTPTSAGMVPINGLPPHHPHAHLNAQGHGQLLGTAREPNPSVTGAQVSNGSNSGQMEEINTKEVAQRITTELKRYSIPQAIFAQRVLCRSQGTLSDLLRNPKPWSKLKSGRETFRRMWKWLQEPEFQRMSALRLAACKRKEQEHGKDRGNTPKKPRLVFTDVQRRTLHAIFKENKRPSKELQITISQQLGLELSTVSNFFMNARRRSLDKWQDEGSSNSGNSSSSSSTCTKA
Chain of Hypoxia-inducible factor 1-alpha (Homo sapiens) (Q16665 whole entry, looked up): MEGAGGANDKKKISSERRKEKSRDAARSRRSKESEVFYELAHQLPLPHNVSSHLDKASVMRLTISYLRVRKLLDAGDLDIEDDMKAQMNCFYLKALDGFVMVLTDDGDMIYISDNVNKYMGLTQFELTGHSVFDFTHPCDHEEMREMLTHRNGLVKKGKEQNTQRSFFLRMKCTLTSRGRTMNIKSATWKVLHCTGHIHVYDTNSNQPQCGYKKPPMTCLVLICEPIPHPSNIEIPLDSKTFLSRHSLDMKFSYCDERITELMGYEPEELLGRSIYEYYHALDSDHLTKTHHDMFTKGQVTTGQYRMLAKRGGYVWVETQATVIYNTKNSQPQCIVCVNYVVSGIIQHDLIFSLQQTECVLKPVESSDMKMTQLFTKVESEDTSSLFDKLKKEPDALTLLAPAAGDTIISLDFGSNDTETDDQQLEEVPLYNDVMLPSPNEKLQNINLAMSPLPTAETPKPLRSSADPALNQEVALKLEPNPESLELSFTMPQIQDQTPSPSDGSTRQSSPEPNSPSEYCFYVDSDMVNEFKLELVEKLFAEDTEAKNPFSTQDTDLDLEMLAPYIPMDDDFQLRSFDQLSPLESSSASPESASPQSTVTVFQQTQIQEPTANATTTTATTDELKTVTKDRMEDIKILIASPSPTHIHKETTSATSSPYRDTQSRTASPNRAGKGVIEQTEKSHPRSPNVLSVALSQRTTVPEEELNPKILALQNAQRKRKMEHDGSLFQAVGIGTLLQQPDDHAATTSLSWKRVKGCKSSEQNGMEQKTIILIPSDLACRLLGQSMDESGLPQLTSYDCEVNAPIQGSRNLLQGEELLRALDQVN

With `CCCCCC(C=O)=Cc1ccccc1`, the molecule was called inactive in [1], in [3], in [4], in assay [5], in [7] and in assay [8]. For the same molecule, the molecule was called inactive in assay [9], in [12], in [13], in assay [14], in assay [15] and in assay [16]. In addition, the call in [17] and in [18] was inactive. Moreover, the AC50 (as a rule, the concentration at which the activity in the assay is half-maximal) in [2] was 160 µM (active); in [6], 173 µM (active); in assay [10], 24.5 µM (active); in [11], 26.5 µM (active).
With `CCC1(C)NC(=O)NC1=O` (stereo unspecified), the result in assay [1], in [2], in assay [3], in assay [19], in assay [4] and in assay [5] was inactive. Further, the result in assay [7], in [9], in [10], in [11], in [13] and in assay [14] was inactive. Moreover, the call in assay [15], in assay [16], in assay [17] and in [18] was inactive.
With `COc1ccc(COC(C)=O)cc1`, the call in assay [1], in assay [2], in assay [3], in assay [19], in [5] and in [6] was inactive. In addition, the molecule was classed as inactive in assay [7], in [8], in [9], in assay [10], in assay [12] and in [13]. The molecule was classed as inactive in assay [14], in [15], in assay [16], in assay [17] and in assay [18].
As to `CCCCC(CC)(CO)CO`, the result in assay [1], in assay [2], in assay [3], in assay [19], in [5] and in assay [6] was inactive. The result in assay [7], in assay [8], in assay [9], in assay [10], in assay [12] and in assay [13] was inactive. Moreover, the molecule was classed as inactive in assay [14], in assay [15], in assay [16], in assay [17] and in assay [18].
Consider `O=C1NC2NC(=O)NC2N1` (stereo unspecified), for which the result in assay [1], in assay [2], in [3], in assay [19], in assay [5] and in assay [6] was inactive. In addition, the outcome in assay [7], in assay [9], in assay [12], in assay [14], in [15] and in assay [16] was inactive. Further, the call in assay [17] and in assay [18] was inactive. Besides, the concentration at half-maximal activity (AC50) in assay [10] is 27.9 µM (active).
Regarding `C[Si](C)(C)O[Si](C)(C)C`, the result in assay [1], in assay [2], in assay [3], in [19], in assay [5] and in [6] was inactive. For the same molecule, the outcome in assay [7], in assay [9], in assay [10], in assay [11], in assay [12] and in assay [13] was inactive. Also, the molecule was called inactive in [14], in assay [15], in assay [16] and in assay [17].
`CN(C)CCOC(C)(c1ccccc1)c1ccccn1` (stereo unspecified): the result in assay [1], in assay [2], in [3], in assay [19], in assay [5] and in assay [6] was inactive. The molecule was called inactive in [7], in [8], in assay [9], in [11], in assay [12] and in [13]. The outcome in assay [14], in assay [15], in [16] and in assay [18] was inactive. In addition, the AC50 in [10] is 100 µM (active).
Regarding `C[N+](C)(C)CCCCCC[N+](C)(C)C`, the molecule was classed as inactive in assay [1], in [2], in assay [3], in [5], in [7] and in assay [8]. In addition, the molecule was classed as inactive in [9], in assay [10], in assay [11], in assay [12], in [13] and in [14]. Also, the result in assay [15], in [16] and in [18] was inactive.

The values are drawn from PubChem BioAssay (EPA / NIEHS).
